Measured values published in PubChem BioAssay (NCI).
About 83,000 compounds went through this panel and 20% of them were active in at least one assay; those are over-represented in the sample as a whole.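 96-well plates, one dose, 48 hours. Percent growth reported; active if below 10.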 Unmarked numbers belong to inactive results. Active and inactive are the calls of the source.

Tests used:
Test in all cases: NCI-60 one-dose screen, 48 h (100 = growth as untreated, 0 = no growth, -100 = all killed)
Conditions in all cases: 10 µM unless noted
MOLT-4 leukemia = test system: MOLT-4 leukemia
SR leukemia = test system: SR leukemia
RPMI-8226 leukemia = test system: RPMI-8226 leukemia
OVCAR-8 ovarian = test system: OVCAR-8 ovarian
OVCAR-5 ovarian = test system: OVCAR-5 ovarian
OVCAR-4 ovarian = test system: OVCAR-4 ovarian
SK-OV-3 ovarian = test system: SK-OV-3 ovarian
IGROV1 ovarian = test system: IGROV1 ovarian
OVCAR-3 ovarian = test system: OVCAR-3 ovarian
HS 578T breast = test system: HS 578T breast
T-47D breast = test system: T-47D breast
BT-549 breast = test system: BT-549 breast
MDA-MB-435 melanoma = test system: MDA-MB-435 melanoma
SW-620 colon = test system: SW-620 colon
MCF7 breast = test system: MCF7 breast
HCT-116 colon = test system: HCT-116 colon
HCC-2998 colon = test system: HCC-2998 colon
KM12 colon = test system: KM12 colon
NCI/ADR-RES ovarian = test system: NCI/ADR-RES ovarian

SMILES	growth (MOLT-4 leukemia)	growth (SR leukemia)	growth (RPMI-8226 leukemia)	growth (OVCAR-8 ovarian)	growth (OVCAR-5 ovarian) [%]	growth (OVCAR-4 ovarian)	growth (SK-OV-3 ovarian)	growth (IGROV1 ovarian)	growth (OVCAR-3 ovarian)	growth (HS 578T breast)	growth (T-47D breast)	growth (BT-549 breast)	growth (MDA-MB-435 melanoma)	growth (SW-620 colon)	growth (MCF7 breast)	growth (HCT-116 colon)	growth (HCC-2998 colon)	growth (KM12 colon)	growth (NCI/ADR-RES ovarian)
COC(=O)[C@H](Cc1ccccc1)NC(=O)c1csc([C@@H](C[C@H](C(C)C)N(C)C(=O)[C@@H](NC(=O)[C@H]2CCCN2C)C2CC2)OC(C)=O)n1	5.46% (active)	6.34% (active)	10.9%	27.3%	36.1	59.5%	52.8%	39.1%	-3.48% (active)	14.6%	54.5%	20.6%	-31.2% (active)	24.5%	20.4%	-2.44% (active)	27.8%	12.6%	–
CO[C@H](C(=O)O)[C@@H]1Cc2cc3cc(OC4CC(OC5CC(O)C(O)C(C)O5)C(O)C(C)O4)c(C)c(O)c3c(O)c2C(=O)[C@H]1OC1CC(OC2CC(OC3CC(C)(O)C(O)C(C)O3)C(O)C(C)O2)C(O)C(C)O1 (stereo not given in full)	1.78% (active)	10.4%	6.67% (active)	13.5%	17.6	19.7%	23.7%	35.4%	10%	-1.09% (active)	12.8%	-41.9% (active)	1.21% (active)	19.1%	7.44% (active)	6.04% (active)	-37.8% (active)	7.07% (active)	–
ClCCN(CCCl)Cc1ccc(Nc2ccnc3cc(Cl)ccc23)cc1	-33.5% (active)	-15.9% (active)	0.54% (active)	37.9%	74.1	48.2%	53.5%	55.4%	39.7%	–	36.2%	65.2%	39.6%	34.3%	18%	36.5%	71%	62.9%	71.3%
C[C@]12C[C@@H](CO)[C@H](O)C[C@@H]1CC[C@@H]1[C@@H]2CC[C@]2(C)[C@@H](O)CC[C@@H]12	85.8%	79.4%	91.9%	96.8%	104	105%	106%	105%	101%	–	104%	78.9%	105%	101%	121%	103%	97.9%	101%	99.6%
[Cl][Hg][n]1c(-c2ccco2)nc2ccccc21	88.3%	64.2%	92.7%	106%	117	100%	119%	90.5%	–	93.9%	94.6%	99.2%	95.7%	80.9%	74.9%	99.7%	116%	97.8%	98.6%
O=C1OCCC1Br (stereo not given)	107%	92.3%	97.2%	96.2%	104	107%	99.4%	110%	112%	–	105%	85.3%	103%	103%	101%	103%	–	108%	106%
O=[N+]([O-])c1c(Br)sc(Br)c1[N+](=O)[O-]	-3.6% (active)	-5.81% (active)	16.7%	5.21% (active)	76.3	30.9%	98.7%	3.28% (active)	-62.4% (active)	–	-6.93% (active)	–	17.5%	-77% (active)	23.3%	-85.2% (active)	68%	64.1%	-23.6% (active)
COC(=O)CCc1c[nH]c2ccc(N(CCCl)CCCl)cc12	23.1%	12.7%	86.3%	56.1%	80.3	79.7%	66.4%	65.6%	80.3%	–	60.2%	57.4%	74.1%	47.5%	30.9%	53.1%	84%	86.6%	52.7%
CC1CN1CCCCN1CC1C (stereo not given)	86.2%	81.5%	94.4%	102%	102	112%	103%	107%	103%	–	101%	103%	111%	105%	93.8%	95.7%	94.2%	104%	–
CCCCN1CCCC[C@@H]1C(=O)N[C@H](C(=O)N(C)[C@H](CCc1nc(C(=O)N[C@@H](Cc2ccccc2)C[C@H](C)C(=O)OC)cs1)C(C)C)[C@@H](C)CC	34.7%	8% (active)	28.6%	80.9%	101	56.9%	49.9%	48.9%	13.8%	76%	44.2%	36.4%	-30% (active)	63.7%	18.5%	31.6%	–	28%	–
O=C(O)CNC(=O)C(Cl)(Cl)Cl	91.7%	89.8%	92.3%	90.3%	97.1	99.5%	108%	100%	108%	–	94.5%	103%	97.8%	94.8%	91.1%	107%	104%	101%	108%
CCOC(=O)C(Cc1ccc(N(CCCl)CCCl)cc1)NC(=O)C(CC(C)C)NC(C)=O (stereo not given)	6.43% (active)	-13.9% (active)	21%	32.6%	36.8	-16.2% (active)	53.3%	22.5%	-34.4% (active)	108%	22.5%	65%	44.4%	9.17% (active)	21.3%	23.6%	50.8%	71.6%	–
C=C1[C@@H](C)[C@H]2[C@H](Cc3ccccc3)NC(=O)[C@]23[C@@H](O)/C=C/[C@@](C)(O)C(=O)[C@@H](C)C/C=C/[C@H]3[C@@H]1O	61.5%	64.3%	68.4%	69.3%	38.1	53.7%	38.1%	70.5%	46.2%	-11.7% (active)	48.3%	63.1%	80.5%	41.8%	63.8%	50.1%	62.4%	81.5%	–
O=C(c1ccccc1O)c1[nH]c(Cl)c(Cl)c1-n1c(C(=O)c2ccccc2O)cc(Cl)c1Cl	-1.12% (active)	8.12% (active)	-30.1% (active)	8.28% (active)	18.5	14.5%	-5.75% (active)	23%	–	-16.9% (active)	-10.1% (active)	-5.5% (active)	3.49% (active)	7.86% (active)	1.43% (active)	0.716% (active)	–	-19.3% (active)	-3.31% (active)
O=C(NCCN1CC1)C(=O)NCCN1CC1	55.3%	19%	98.5%	69.3%	104	106%	98%	78.5%	99.6%	107%	88.2%	88.7%	106%	84.7%	65.8%	87.9%	89.1%	97.8%	–
O=C1CCC2(O)[C@@H]3Cc4ccc(O)c5c4[C@]2(CCN3Cc2ccoc2)C1O5 (stereo not given in full)	101%	95.4%	101%	102%	98.7	105%	105%	112%	107%	105%	98.1%	110%	105%	102%	97.5%	88.1%	104%	98.2%	–
Cn1cc(C=O)c2nccnc21	101%	105%	103%	104%	120	–	101%	122%	125%	100%	104%	151%	106%	110%	91.4%	116%	–	119%	105%
